# From PubChem BioAssay (Tox21)
# Inconclusive results are not listed. Where a call stands in place of a potency, no number is given. Activity calls are given as the source filed them. Calls come from the whole dose curve.
# Target: Beta-2 adrenergic receptor (Homo sapiens) (UniProt P07550)
# Assay: Adrenergic beta2 receptor (ADRB2) small molecule agonists, cell-based qHTS assay (AID 1963593)
# Conditions: CHO-ADRB2 cells, cAMP HTRF, 30 min; series mostly up to 92.4 µM
# From the text: National Center for Advancing Translational Sciences [NCATS]
# Division of Preclinical Innovation [DPI]
# U.S. Environmental Protection Agency [EPA]
# National Institutes of Environmental Health Sciences [NIEHS]
# National Toxicology Program [NTP]
# U.S. Food and Drug Administration [FDA]
# Beta adrenergic receptors (Beta-ARs) belong to the G-protein coupled receptor (GPCR) superfamily, includes three subtypes - beta1, beta2, and beta3. Beta1-AR is the predominant receptor subtype expressed in the heart, and beta2-AR is expressed in the kidney, lung, blood vessel and in the heart, and beta3 is found in the adipocytes. Beta1 and 2 ARs couple to Gs protein and elevate cyclic adenosine mono phosphate (cAMP), which activates protein kinase A and leads to the downstream signaling responsible for the physiological actions. Beta-AR agonists or antagonists are the most prescribed therapeutic agents for heart failure and asthma, and these were one of the first target receptors for the rational drug design. Tox21 10K compound library was screened using the cAMP-Gs dynamic assay (Cisbio Bioassays, Shelton, CT) to identify agonists/antagonists of the Gs-coupled human adrenergic, beta2 receptor (ADRB2) in the CHO-ADRB2 cell line (Codex BioSolutions, Inc. Gaithersburg, MD), which stably over-expresses ADRB2. The principle of cAMP-Gs dynamic assay is based on HTRF technology, which facilitates the fluorescence resonance energy transfer (FRET) between donor Europium cryptate and acceptor d2-labeled cAMP. The cAMP generated within cells competes with the red acceptor, d2-labled cAMP, for binding to the monoclonal anti-cAMP-cryptate (Europium donor). An increase in intracellular cAMP leads to the disruption of FRET signal, and the signal is inversely proportional to the cAMP concentration. Isoproterenol HCl (Sigma-Aldrich, St. Louis, MO) was used as a positive control in the screening.
# Tox21 Assay Protocol Summary:
# CHO-ADRB2 cells were dispensed at 1,000/well in 4uL assay medium into white/solid 1536-well plates (Greiner Bio-One North America Inc., Monroe, NC) using a Multidrop Combi dispenser (ThermoFisher Scientific, Waltham, MA). The assay plates were incubated at 37C and 5% CO2 for an overnight (18-20hr). Then positive control and test compounds dissolved in DMSO were transferred to the assay plates at 23nL using a Pintool station (Wako, San Diego, CA). Following the compound and positive control transfer, 1uL stimulation mix containing 100uM IBMX and 25uM Ro-20-1724 was added to each well of the assay plates using BioRAPTR Flying Reagent Dispenser (FRD, Beckman Coulter, Brea, CA). The assay plates were incubated at room temperature for 0.5hr. Then 2.5ul each d2-labled cAMP and anti-cAMP-cryptate solutions were added separately to each well of the assay plates using an FRD and the assay plates were incubated at room temperature for 1hr.
# Sequence of Beta-2 adrenergic receptor (Homo sapiens) (P07550 whole entry, looked up): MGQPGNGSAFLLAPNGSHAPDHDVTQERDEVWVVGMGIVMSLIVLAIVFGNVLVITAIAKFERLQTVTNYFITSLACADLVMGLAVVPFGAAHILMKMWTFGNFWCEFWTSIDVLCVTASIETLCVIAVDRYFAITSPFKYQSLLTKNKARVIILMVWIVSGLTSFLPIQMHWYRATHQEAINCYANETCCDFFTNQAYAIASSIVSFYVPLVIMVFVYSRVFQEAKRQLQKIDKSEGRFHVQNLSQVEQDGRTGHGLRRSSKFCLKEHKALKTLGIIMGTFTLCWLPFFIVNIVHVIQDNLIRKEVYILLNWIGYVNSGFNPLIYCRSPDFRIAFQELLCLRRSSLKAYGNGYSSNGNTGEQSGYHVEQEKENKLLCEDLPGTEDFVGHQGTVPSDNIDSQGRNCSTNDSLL
row,Structure (SMILES),Potency
1,CCCn1cc[n+](C)c1,inactive
2,C=CC(=O)OCC(CC)CCCC (stereo not given),inactive
3,NNc1ccccc1,inactive
4,COCC(=O)N(c1c(C)cccc1C)N1CCOC1=O,inactive
5,Nc1nc(=S)[nH][nH]1,inactive
6,CCC1(CC)C(=O)C=CNC1=O,inactive
7,Cc1ccc(O)c(C)c1,inactive
8,CC[N+](=O)[O-],inactive
9,N#Cc1cc(Br)c(O)c(Br)c1,inactive
10,C/C(=N\NC(=O)Nc1cc(F)cc(F)c1)c1ncccc1C(=O)O,inactive
11,CC(=O)/C=C/c1ccccc1,inactive
12,Cc1cccc(N)c1C,inactive
13,N#Cc1cc([N+](=O)[O-])ccc1N,inactive
14,ClC(Cl)c1ccccc1,inactive
15,CCNc1nc(Cl)nc(NCC)n1,inactive
16,OCc1ccco1,inactive
17,O=C(O)C(Cl)(Cl)Cl,inactive
18,COP(=O)(NC(C)=O)SC (stereo not given),inactive
19,CCc1cccc(C)c1N(C(=O)CCl)C(C)COC (stereo not given),inactive
20,C=CCO,inactive

row,Structure (SMILES),Potency
1,CCNc1nc(Cl)nc(NC(C)(C)C#N)n1,inactive
2,C=CC(=O)OCCO,inactive
3,CCOC(=O)c1ccccc1N,inactive
4,COP(=O)(OC)C(O)C(Cl)(Cl)Cl (stereo not given),inactive
5,C#C[C@]1(O)CC[C@H]2[C@@H]3CCC4=CC(=O)CC[C@]4(C)[C@H]3CC[C@@]21C,inactive
6,CC1=C(C(=O)Nc2ccccc2)SCCO1,inactive
7,Clc1ccc(C(c2ccc(Cl)cc2)C(Cl)(Cl)Cl)cc1,inactive
8,Cn1c(-c2ccccc2)cc(-c2ccccc2)[n+]1C,inactive
9,Cc1ccc(CCl)cc1,inactive
10,N#CCc1ccccc1,inactive
11,COP(=S)(OC)Oc1ccc(S(=O)(=O)N(C)C)cc1,inactive
12,CC(C#N)CCC#N (stereo not given),inactive
13,CCC[N+]1(C)CCCCC1,inactive
14,Cc1ccc(-c2nc3ccc(C)cn3c2CC(=O)N(C)C)cc1,inactive
15,O=[N+]([O-])c1ccc(CBr)cc1,inactive
16,NNC(N)=S,inactive
17,C=CC(=O)OC(C)(C)C,inactive
18,O=C(NC(=O)c1c(F)cccc1F)Nc1ccc(Cl)cc1,inactive
19,CC(=O)C(C)(C)C,inactive
20,Clc1ccc(C2(Cn3cncn3)OCCO2)c(Cl)c1,inactive
